Screening results (PubChem BioAssay)
A selection: hits, their analogues and other compounds. The true share with any hit is near 5.7%.
DAX1 inh-1 – DAX1 (NR0B1) inhibitors, primary screen, cell-based, HEK293, Gal4-DAX1, luciferase luminescence | 0.99% of 340,000 active | inhibition, % at 6.75 µM | HEK293 Gal4-DAX1 luciferase reporter | Nuclear receptor subfamily 0 group B member 1 (Homo sapiens), P51843;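 active = inhibition above the mean over all tested compounds plus 3 SD, cut at about 4.2% in these data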;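 note: 0% = DAX1-transfected cells with DMSO and 100% = empty-vector control cells with DMSO; inhibition shows as a rise in luminescence from relieved DAX1 repression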
Target sequence (P51843 207-470 limits assumed): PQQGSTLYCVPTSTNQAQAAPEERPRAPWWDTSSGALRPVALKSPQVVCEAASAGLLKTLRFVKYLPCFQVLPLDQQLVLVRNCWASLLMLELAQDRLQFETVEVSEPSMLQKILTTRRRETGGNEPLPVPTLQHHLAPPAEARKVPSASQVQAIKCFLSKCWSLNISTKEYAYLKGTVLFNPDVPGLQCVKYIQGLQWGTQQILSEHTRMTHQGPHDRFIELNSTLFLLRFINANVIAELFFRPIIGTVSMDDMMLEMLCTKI
hgDAF12 agonist – H. glycines DAF-12 receptor agonists, primary screen, cell-based, luminescence, HEK293, GAL4 fusion, UAS-luciferase. Nuclear hormone receptor DAF-12 (Heterodera glycines), GAL4 fusion. HEK293 GAL4-hgDAF12 UAS-luciferase reporter, agonist luminescence; normalized to butyrate control. activation, % at 6.8 µM. 1.8% of 370,000 active. AID 687014, 2013;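 active = activation above a cutoff set at the mean of all screened compounds plus 3 SD, cut at about 10% in these data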;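 note: 0% = DMSO wells and 100% = sodium butyrate wells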
AHR activator – AHR activators, primary screen, cell-based, luminescence, luciferase reporter, human. Aryl hydrocarbon receptor (Homo sapiens), P35869. AHR-responsive luciferase reporter cells. activation, % at 5 µM. 2.5% of 320,000 active. AID 2796, 2010; in the data active = activation above about 47%;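 note: 0% = vehicle wells and 100% = reference agonist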
DAX1 inh-2 – DAX1 (NR0B1) inhibitors on StAR promoter, primary screen, cell-based, luminescence, SF-1 (NR5A1), full-length DAX-1 | HEK293T StAR-luciferase reporter, SF-1/DAX-1 repression relief | inhibition, % at 6.8 µM | 1.1% of 370,000 active;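 active = inhibition above the mean over all tested compounds plus 3 SD, cut at about 3.6% in these data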;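 note: 0% = DAX-1 cells with DMSO and 100% = cells lacking DAX-1 with DMSO; higher inhibition means more luminescence from relief of DAX-1 repression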
hcDAF12 agonist – H. contortus DAF-12 nuclear receptor activators, primary screen, cell-based, luminescence, HEK293, lit1-tk-luc reporter; HEK293 hcDAF-12 lit1-tk-luc reporter; 0% DMSO, 100% Δ7-dafachronic acid; activation, % at 6.8 µM; 1.4% of 370,000 active; AID 652067, 2013;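 active = activation above the mean of all tested compounds plus 3 SD, cut at about 5.5% in these data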;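 note: 100% = response to 3 µM Δ7-dafachronic acid high control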
ssDAF12 agonist – S. stercoralis DAF-12 nuclear receptor activators, primary screen, cell-based, luminescence, HEK293, GRIP1 co-expression, lit1-tk-luc; HEK293 ssDAF-12/GRIP1 lit1-tk-luc reporter; % of 3 µM dafachronic acid response; activation, % at 6.8 µM; 1% of 370,000 active;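 active = activation above the mean over all tested compounds plus 3 SD, cut at about 0.9% in these data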;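 note: 0% = DMSO-only wells and 100% = 3 µM delta7-dafachronic acid wells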
Active calls of the source: *; nt = not tested or not shown.

SMILES	DAX1 inh-1	hgDAF12 agonist	AHR activator	DAX1 inh-2	hcDAF12 agonist	ssDAF12 agonist
CCOc1ccc2oc(C(=O)OCC(=O)NC(=O)NC3CCCC3)c(C)c2c1	0	-1	-1	0	0	-1
Cc1cc(-c2nnc(CCC(=O)N3CCN(Cc4cccc(F)c4)CC3)o2)c(C)o1	6.3*	-1	2	0	0	0
CCOC(=O)c1ccc(N/C=C\C(=O)c2cccc(OC)c2)cc1	-2	0	5	1	4	-1
Cc1cc(C)c(C(=O)N2CCCC(Nc3ccc(C)c(C)c3)C2)o1 (configuration not stated)	0	2	63*	-3	-4	-1
CN(C1CCCCC1)S(=O)(=O)c1ccc2c(c1)c(=O)c(C(=O)NCCCN1CCCC1)cn2C	4.9*	2	-1	1	1	-2
O=S(=O)(NCCCc1ccccc1)c1ccc(F)c(F)c1	4.8*	1	-1	0	-2	-1
CCn1cc(C(=O)N2CCc3ccccc32)c(=O)c2cc(S(=O)(=O)N(C)C3CCCCC3)ccc21	0	0	3	-2	-2	-1
O=C(COC(=O)CCC(=O)c1ccc(F)cc1)Nc1ccc(F)cc1F	1	3	1	0	0	-1
C=CCc1cccc(CNc2ccc(Br)cc2)c1O	-1	-1	71*	-1	-1	-1
O[C@@H](Cc1ccccc1)[C@@H](/C=C/c1ccccc1)NCCc1ccccc1	nt	-2	nt	-1	-1	0
O=C(COc1ccc2c(c1)oc(=O)c1ccccc12)NCC1CCC(C(=O)O)CC1 (configuration not stated)	1	-1	0	-1	1	-1
Cc1cn2c(nc1=O)OC1C(O)C(COC(=O)c3ccccc3)OC12 (configuration not stated)	0	-1	-3	0	0	-1
O=P(C1=C(N2CCOCC2)/C(=C\c2ccccc2)CC1)(N1CCOCC1)N1CCOCC1	0	0	1	-1	6.5*	-2
COC(=O)c1c(NC(=O)CN2CCN(c3ccccc3OC)CC2)c2cc(C)ccc2n1C	1	2	24	1	5	1
CCOc1ccccc1Nc1cc(C)nc2ccccc12	-1	-1	nt	-2	-3	-2
O=C(Nc1cc(F)cc(F)c1)c1ccc(NCCc2ccccc2)c([N+](=O)[O-])c1	-1	1	57*	0	3	-1
Fc1ccc(C2CC(c3ccco3)=NN2c2ccccc2)cc1 (configuration not stated)	-1	1	-4	-1	0	-1
Cc1ccc(O)c(NC(=O)C2=CC(c3ccco3)=NS(=O)(=O)N2C)c1	0	0	14	0	0	-1
Nc1nc(COc2ccccc2)cs1	1	5	4	1	1	0
O=C(CSc1nccc(=O)[nH]1)c1c[nH]c2ccccc12	0	-1	12	0	4	0
Cc1cccc(Nc2ncnc3c2cnn3Cc2ccccc2)c1	-1	3	13	0	-4	-1
CN(C)CCNC(=O)c1cccc(-c2cnc3c(NC=O)cc(-c4ccc(S(C)(=O)=O)cc4)cn23)c1	nt	2	nt	2	1	0
CCOc1ccc(/C=N/NC(=O)c2cc3c(OC)cc(OC)c(OC)c3[nH]2)cc1	-2	-2	48*	-2	-2	-2
COC(=O)c1cccc(NC(=O)c2cc3ccccc3o2)c1	-1	12*	-12	2	3	0
CCc1ccc(NS(=O)(=O)c2ccc3c(c2)oc(=O)n3C)cc1	0	-2	2	0	-2	-1
SMILES	DAX1 inh-1	hgDAF12 agonist	AHR activator	DAX1 inh-2	hcDAF12 agonist	ssDAF12 agonist
O=C(C1CC1)N1CCN(S(=O)(=O)c2ccc3c(c2)OCCO3)CC1	0	-3	55*	-1	-2	-1
CC(C)(C)n1cnc2cc(NCc3ccccc3O)ccc21	0	5	5	0	2	0
O=C(N/N=C/c1oc(O)c2ccccc12)c1ccccc1O	1	0	11	0	1	-1
COc1ccccc1NC(=O)NNC(=O)c1ccncc1	-2	0	nt	3.8*	4	-1
O=C(CSc1nc2ccccc2s1)N1CCCCC1	3	12*	13	2	4	1
O=C(CC1SCCNC1=O)Nc1cccc(Cl)c1 (configuration not stated)	1	1	3	1	-1	0
O=C(NC(=S)N1CCc2ccccc21)C1CCC1	0	-3	11	0	5.7*	-1
Cc1ccc(NC(=O)/C=C2\NC(=O)CS2)cc1	1	5	61*	1	1	1
COc1cc(O)sc1C=Nc1ccc(Cl)cc1Cl	2	-1	42	1	0	1.1*
Cc1ccc(NCC(=O)N=Nc2c(O)n(C)c3ccccc23)cc1	0	2	49*	1	3	-1
N#Cc1c(F)cccc1NCCCn1ccnc1	4.6*	-2	24	0	0	-1
N=C1/C(=C\c2ccc(-c3ccc(C(=O)O)cc3)o2)C(=O)N=C2SC=C(c3ccccc3)N12	-1	0	nt	0	2	-1
O=C(Nc1cc(Cl)ccc1-n1cncn1)c1ccco1	0	1	32	0	3	-1
O=C(O)CN1C(=O)COc2cc(S(=O)(=O)N3CCCC3)ccc21	5.8*	-1	0	0	0	-1
COc1ccc(NC(=S)NC(=O)Cc2ccccc2)c(OC)c1	0	-1	48*	0	1	-1
COc1cc(OC)c(OC)cc1/C=C1/Cc2ccccc2C1=O	0	-2	7	0	0	-1
CC(=O)N(C(C)=O)c1nc(-c2ccccc2)cn1/N=C/c1cccc([N+](=O)[O-])c1	1	1	49*	0	-1	-1
c1ccc(CCCCc2ccncc2)cc1	-1	2	nt	-1	-1	-1
CCN(CC)C(=O)Oc1ccc2cc(Br)ccc2c1	0	5	-4	1	6.3*	-2
CCOC(=O)C1(C(=O)OCC)CCN(S(=O)(=O)c2ccccc2)CC1	-2	1	nt	1	-1	-1
O=C(Cn1cc(C(F)(F)F)ccc1=O)N1CCCc2ccccc21	0	-1	-1	-1	1	0
Cc1ccc2cc(C#N)c(N3CCN(C(=O)c4cccs4)CC3)nc2c1	-1	0	22	0	6.5*	-1
CCCn1c(=N)c(C#N)cc2c(=O)n3ccccc3nc21	2	-6	85*	0	-3	-2
CC(=O)C1=C(O)C(=CC=Cc2ccccc2)OC1=O	0	5	nt	0	0	0
